Assay results reported in PubChem BioAssay.
A number with no mark means an inactive call. How the calls were made is not given here.

What follows are compounds tested against Pantothenate synthetase (Mycobacterium tuberculosis (strain ATCC 25618 / H37Rv)) (UniProt P9WIL5) (assay: Recombinant Mtb pantothenate synthetase (PanC) inhibitors, coupled enzyme, confirmatory (AID 375;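 further: 0% = full reaction with vehicle and 100% = no enzyme background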)). Conditions: coupled enzyme assay; at 10 µM, hits give high values.
Chain of Pantothenate synthetase (Mycobacterium tuberculosis (strain ATCC 25618 / H37Rv)) (P9WIL5 whole entry, looked up): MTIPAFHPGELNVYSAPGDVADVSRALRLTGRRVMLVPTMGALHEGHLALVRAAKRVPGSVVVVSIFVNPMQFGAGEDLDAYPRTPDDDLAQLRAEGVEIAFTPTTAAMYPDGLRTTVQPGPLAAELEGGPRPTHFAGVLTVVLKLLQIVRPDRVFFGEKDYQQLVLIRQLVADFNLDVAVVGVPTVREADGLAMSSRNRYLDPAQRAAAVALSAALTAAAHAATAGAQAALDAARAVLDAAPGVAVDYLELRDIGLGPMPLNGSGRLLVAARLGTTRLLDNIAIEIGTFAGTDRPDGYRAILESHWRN
With `Cc1ccc(-c2ccc(=O)n(CCC(=O)NCCN3CCCCC3C)n2)cc1` (centres undefined) the inhibition was 0%.
Work on `O=C1CC(c2ccc(F)c(Br)c2)C2=C(CCCC2=O)N1` (centres undefined) yielded an inhibition of 5%.
Work on `CC(C)c1ccc(S(=O)(=O)N2CCN(CCC(=O)Nc3ccc(N(C)C)cc3)CC2)cc1` yielded an inhibition of 5%.
For `CCCCN(C)C(=O)CS(=O)(=O)Cc1nc(-c2cccc(OC)c2)oc1C`, the inhibition was 0%.
Compound `Cc1ccc(Cn2nnc3c(=O)[nH]c(C4CCN(S(=O)(=O)c5ccc(F)cc5)CC4)nc32)cc1` has an inhibition of 3%.
`COCCn1nnnc1C(c1cc2ccc(OC)cc2[nH]c1=O)N1CCc2ccccc2C1` (centres undefined) was tested, and the inhibition was 0%.
For `CN(CCNC(=O)c1ccc(N2CCCC2=O)cc1)CCc1ccccc1`, the inhibition was 0%.
`CCOC(=O)CSC1=C(C#N)C(c2ccc(Cl)cc2)C(C(=O)OC)C(=O)N1` (centres undefined) was tested, and the inhibition was 0%.
`C/C(=C\C(=O)c1ccc(F)cc1)Nc1ccc(N2CCOCC2)cc1` was tested, and the inhibition was 0%.
